This is a sample that favours compounds with a hit; in the whole collection about 1.6% have one here.
KCNQ2 enhance = potentiators of rat KCNQ2 potassium channel; Potassium voltage-gated channel subfamily KQT member 2 (Rattus norvegicus), O88943; CHO-K1 KCNQ2, FluxOR thallium flux fluorescence; active compounds read high; B-score at 10 µM; 310,000 compounds, 0.54% hits; AID 2239, 2010;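 active = fluorescence ratio B-score at least 3 SD of library B-scores, with initial fluorescence B-score within 3 of them, cut at about 5.3 in these data; same plate scores as AID 2156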;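 also: B-score of peak minus minimum over baseline fluorescence ratio after K+ and Tl+ stimulus; positive B-score means potentiation of KCNQ2 with more thallium influx and brighter signal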
Target sequence (O88943 whole entry, looked up): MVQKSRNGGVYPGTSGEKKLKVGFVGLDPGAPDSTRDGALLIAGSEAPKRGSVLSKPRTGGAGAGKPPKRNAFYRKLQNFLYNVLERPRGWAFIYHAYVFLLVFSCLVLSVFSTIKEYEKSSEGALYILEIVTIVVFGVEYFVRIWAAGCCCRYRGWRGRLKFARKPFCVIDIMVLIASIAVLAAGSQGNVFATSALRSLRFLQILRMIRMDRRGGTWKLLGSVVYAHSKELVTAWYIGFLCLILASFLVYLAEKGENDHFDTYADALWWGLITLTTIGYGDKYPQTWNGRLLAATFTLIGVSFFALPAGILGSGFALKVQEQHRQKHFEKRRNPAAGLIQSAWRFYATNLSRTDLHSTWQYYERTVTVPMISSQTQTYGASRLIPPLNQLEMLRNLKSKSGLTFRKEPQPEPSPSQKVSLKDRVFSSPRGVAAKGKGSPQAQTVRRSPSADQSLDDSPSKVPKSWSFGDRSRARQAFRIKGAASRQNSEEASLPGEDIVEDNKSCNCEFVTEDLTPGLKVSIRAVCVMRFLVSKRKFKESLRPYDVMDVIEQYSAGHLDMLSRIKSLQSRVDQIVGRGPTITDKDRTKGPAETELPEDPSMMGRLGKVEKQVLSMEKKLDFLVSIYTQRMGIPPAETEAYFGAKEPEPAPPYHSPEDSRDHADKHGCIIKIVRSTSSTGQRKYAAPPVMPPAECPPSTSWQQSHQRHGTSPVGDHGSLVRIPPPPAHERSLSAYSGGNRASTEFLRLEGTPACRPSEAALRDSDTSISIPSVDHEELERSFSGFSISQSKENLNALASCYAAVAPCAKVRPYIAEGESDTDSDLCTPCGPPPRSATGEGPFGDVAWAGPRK
KCNQ2 inh = rat KCNQ2 potassium channel inhibitors, primary screen, cell-based, CHO-K1, FluxOR thallium flux, B-score; Potassium voltage-gated channel subfamily KQT member 2 (Rattus norvegicus), O88943; 20 min; active compounds read low; B-score at 10 µM; 310,000 compounds, 1.1% hits;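 active = fluorescence ratio B-score at most minus 3 library SDs, with starting brightness B-score within 2 library SDs, cut at about -5.5 in these data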
* hit, by the source's call; i = inactive; . = not tested or not shown.

SMILES	KCNQ2 enhance	KCNQ2 inh
COC(=O)CN1C(=S)N(C)C(=O)/C1=C/c1cccs1	.	i
CC1CCN(CCCn2c(SCC(=O)Nc3ccccc3Cl)nc3ccccc3c2=O)CC1	.	i
C=CCOC(=O)/C(=C\c1cccc2ccccc12)NC(=O)c1ccccc1	-5.78	-5.78*
C=CCn1c(SCc2csc(C)n2)nc2sc3c(c2c1=O)CCCCC3	-8.14	-8.14*
CCOC(=O)CSc1nnc(Cc2ccccc2)n1-c1cccc(Cl)c1	.	i
CC1(C)C2CCC1(C)C(OC(=O)C[n+]1ccccc1)C2 (centres undefined)	.	i
O=C1CC(c2ccccc2)=Nc2ccccc2N1Cc1ccccc1	-6.15	-6.15*
O=C(/C=C/c1ccccc1)Nc1cccc(S(=O)(=O)Nc2ccccc2F)c1	2.76	i
CC(Oc1ccc(F)cc1)C(=O)Nc1cc(S(=O)(=O)N2CCOCC2)ccc1N1CCCC1 (centres undefined)	0.16	i
CC1CCCC(C)N1CCCNC(=O)c1nn(C)c2c1CSc1ccccc1-2 (centres undefined)	0.45	i
Cc1ccc(C(=O)Nc2c(-c3cccs3)nc3cc(C)ccn23)cc1	0.53	i
CN1C(C(=O)c2ccccc2)=C(N)c2ccccc2S1(=O)=O	.	i
O=C(Sc1cccc2cccnc12)c1ccccc1Br	-6.18	-6.18*
COc1ccc(C(c2nnnn2Cc2ccccc2)N2CCN(c3nc4ccccc4s3)CC2)cc1OC (centres undefined)	.	i
CC(C)OC(=O)c1c(NC(=O)c2ccco2)sc2c1CCCCC2	-6.32	-6.32*
COc1ccc(C2=C(CC(=O)O)C(=O)CC2)cc1	.	i
CCCCCCC(=O)N/N=C/c1ccco1	9.98*	i
COc1cc(NC(=S)NCc2cccnc2)cc(OC)c1OC	0.03	i
CC(C)Nc1ccc(Nc2ccnc3cc4ccccc4cc23)cc1	.	i
Cc1ccc(N(C(=O)Cc2cccs2)C(C(=O)NC2CCCCC2)c2ccccn2)cc1C (centres undefined)	-6.2	-6.2*
CCOc1ccccc1NC(=O)c1cccc2c1C(=O)N(C1CCCCC1)C2	-6.33	-6.33*
O=C(COc1ccccc1Cl)Nc1cccc(S(=O)(=O)NC2=NCCCCC2)c1	.	i
CN(C)S(=O)(=O)c1ccc(Cl)c(NC(=O)COc2ccccc2[N+](=O)[O-])c1	0.69	i
COc1ccc(C2CC(C)(c3ccc(OC)cc3OC)Nc3ccccc3N2)c(OC)c1 (centres undefined)	-6.4	-6.4*
CCc1ccc(C(=O)NNC(=O)CCC2CCCCC2)cc1	4.54	i
SMILES	KCNQ2 enhance	KCNQ2 inh
Cc1cccc(Nc2nc(N3CCOCC3)nc(N3CCOCC3)n2)c1	0.48	i
Cc1cccc(C)c1OCC(=O)NCc1ccccc1	-6.38	-6.38*
Cc1ccccc1C(=O)NC(CC(C)C)C(=O)Nc1ccc(F)c([N+](=O)[O-])c1 (centres undefined)	.	i
CCn1c(N2CCN(S(=O)(=O)c3ccccc3)CC2)nc2ccccc21	0.46	i
CCOc1ccccc1NC(=O)c1cc(-c2cc(OC)c(OC)c(OC)c2)nc2ccccc12	-6.11	-6.11*
COc1ccc(C)cc1NC(=O)n1ncc2cc(Cl)ccc21	1.47	i
O=C(NCC(=O)N1CCN(c2ccccc2)CC1)c1cccs1	.	i
CC(C)S(=O)(=O)C1=NSC2=NC(=O)/C(=C\c3ccc(-c4ccccc4)o3)C(=N)N21	-5.94	-5.94*
CC1(C)Cc2nc(-c3ccccc3)nc(SCC(=O)N3CCOCC3)c2CO1	.	i
COCC(=O)Oc1c(Sc2ccccc2[N+](=O)[O-])c(C)nn1C(C)(C)C	.	i
O=C(Nc1nnc(S(=O)(=O)N2CCN(c3ccc(F)cc3)CC2)s1)c1ccccc1	0.01	i
COc1ccc(C[C@H]2CN3C(=NC[C@@H]3Cc3ccccc3)N2CCNC(=O)c2ccc(C)c(Br)c2)cc1	-5.84	-5.84*
CCOC(=O)c1c(CSC(=N)N)n(C)c2cc(Br)c(OC(C)=O)cc12	.	i
Cc1ccc(CSC2=NCCN2C(=O)c2ccc(S(=O)(=O)N(C)C)cc2)cc1	.	i
Cc1cc(S(=O)(=O)NCc2ccco2)c(C)cc1Cl	.	i
CCC(C)NC(=O)c1ccc(-n2c(=S)[nH]c3ccccc3c2=O)cc1 (centres undefined)	0.11	i
Cc1cc(N2CCOCC2)ccc1/C=C\[N+](=O)[O-]	-7.06	-7.06*
O=C(Nc1ccccc1N1CCOCC1)c1cc2c(s1)CCCCC2	.	i
CCC(Sc1nc(C)cc(C)n1)C(=O)O (centres undefined)	6.18*	i
CC(Oc1ccc(Cl)cc1Cl)C(=O)NC(=S)N1CCc2ccccc21 (centres undefined)	9.31*	i
CN(CC(=O)Nc1ccc(F)cc1)C(=O)COC(=O)CCN1C(=O)C2CC=CCC2C1=O (centres undefined)	.	i
CCSc1nnc(COc2ccccc2)n1CC	0.19	i
CN1CCN(CCCNC(=O)c2ccc3c(Cl)c4c(nc3c2)CCCC4)CC1	1.27	i
COCn1c(-c2ccc(OC)c(OC)c2)nc2ccccc21	.	i
O=C(O)c1cc(N/N=C/C(Cl)=C/c2ccccc2)ccc1Cl	5.32*	i
SMILES	KCNQ2 enhance	KCNQ2 inh
CCOC(=O)C(NC(=O)c1ccccc1Cl)(Nc1ccc(C(F)(F)F)cc1)C(F)(F)F (centres undefined)	.	i
Cc1cc(Nc2cccc([N+](=O)[O-])c2)c2cccc(C)c2n1	.	i
CCOC(=O)C(C)CC(C)C(=O)N1CCOCCOCCN(C(=O)C(C)CC(C)C(=O)OCC)CCOCC1 (centres undefined)	0.55	i
CC1CCCCN1C(=O)CSc1nc(-c2ccccc2)cc(=O)[nH]1 (centres undefined)	0.32	i
O=C(c1cc(-c2ccccn2)nc2ccc(Cl)cc12)N1CCN(CCc2ccccc2)CC1	-5.65	-5.65*
CCn1c(SCC(=O)NC2CC2)nnc1-c1ccc(OC)cc1	.	i
COc1ccc(CNS(=O)(=O)c2c(C)[nH]c(C)c2C(=O)N2CCCC2)cc1	.	i
Clc1ccc(OCCSc2ncccn2)c2ccccc12	-5.66	-5.66*
Cc1ccc(S(=O)(=O)Nc2cccc3ncccc23)cc1	.	i
NNc1ccc2c(C(F)(F)F)cc(C(F)(F)F)nc2n1	0.33	i
C=CCN1C(=O)C(Cc2ccccc2)S/C1=N/N=C/c1cccs1 (centres undefined)	.	i
N=c1n(Cc2ccccc2)c2ccccc2n1CC(O)COc1ccc(Cl)cc1Cl (centres undefined)	-5.98	-5.98*
O=c1c(Cc2c(F)cccc2Cl)c(O)ccn1C1CCCCCC1	-7.85	-7.85*
